Experiment [1] can be described thus: binders of probe aFSTL3 on microarray, primary screen, stem cell growth factor project, biochemical, small-molecule microarray, fluorescence 635/667 (AID 1064).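 Note: measures binding of the biotinylated anti-FSTL3 antibody to printed compounds.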 The note with it: higher = more signal.
Experiment [2] in a line: binders from COS7 lysate, DM2A8 probe, primary screen, torsin A project, cell lysate, small-molecule microarray, fluorescence 635/667 (AID 1065). As to conditions: higher = more signal, COS7 lysate expressing mutant human TOR1A.
The nature of experiment [3]: binders of probe aFGF2 on microarray, primary screen, stem cell growth factor project, biochemical, small-molecule microarray, fluorescence 635/667 (AID 1067).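 Note: measures binding of biotinylated aFGF2 protein to printed compounds on slides; z-score merges feature fluorescence and signal-to-noise across triplicate slides.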 As to conditions: higher = more signal.
Experiment [4] can be described thus: binders of probe aFGF10 on microarray, primary screen, stem cell growth factor project, biochemical, small-molecule microarray, fluorescence 635/667 (AID 1071).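 Note: score merges 667 nm spot intensity and signal to noise from triplicate slides.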 The note with it: higher = more signal.
The target in experiment [5] is Neurogenic locus notch homolog protein 2 (Homo sapiens) (UniProt Q04721). Kind of experiment: Notch2 binders on small-molecule microarrays, primary screen, biochemical, small-molecule microarray, 635 nm fluorescence, stem cell growth factors (AID 1073). As to conditions: Notch2 binding, higher = more signal.
The target of experiment [6] is Pro-neuregulin-1, membrane-bound isoform (Homo sapiens) (UniProt Q02297). In words: NRG1 binders on small-molecule microarrays, primary screen, psychiatric disease protein project, biochemical, small-molecule microarray, fluorescence 635/667 (AID 1075).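 Note: score combines 667 nm spot fluorescence with signal to noise.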 As to conditions: NRG1 binding, 635 nm fluorescence, higher = more signal.
For experiment [7], the system named is Neuregulin-1 EGF-like domain. In words: binders of neuregulin-1 EGF-like domain, primary screen, biochemical, small-molecule microarray, 635 nm fluorescence (AID 1081).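 Note: binding of the protein to compounds printed on small-molecule microarray slides.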 As to conditions: small-molecule microarray binding, higher = more signal.
Experiment [8] in a line: FRG1 promoter luciferase signal modulators, primary screen, FRG1 inhibition for FSHD, cell-based, C2C12 myotubes, firefly/Renilla luciferase, luminescence (AID 1084). The note with it: higher = more signal, called active from +8 up or from −8 down.
Experiment [9] can be described thus: binders of probe aFST on microarray, primary screen, stem cell growth factor project, biochemical, small-molecule microarray, fluorescence 635/667 (AID 1086).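 Note: score merges 667 nm fluorescence with signal-to-noise of each printed compound spot.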 The note with it: higher = more signal.
The nature of experiment [10]: binders of probe aHhip on microarray, primary screen, stem cell growth factor project, biochemical, small-molecule microarray, fluorescence 635/667 (AID 1087).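 Note: score merges spot fluorescence at 667nm with spot signal to noise ratio.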 The note with it: higher = more signal.
Experiment [11] deals with PRMT1 (protein arginine N-methyltransferase 1). In words: PRMT1 binders on small-molecule microarrays, primary screen, biochemical, small-molecule microarray, 635 nm fluorescence (AID 1088).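 Note: binding of Prmt1 protein to compounds spotted on small-molecule microarray slides.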 As to conditions: small-molecule microarray binding, higher = more signal.
The nature of experiment [12]: yeast growth modulation, basal conditions, primary screen, YJM789 clinical isolate, OD600, 24 h (AID 1089).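 Note: growth of clinical yeast isolate S. cerevisiae YJM 789 seeded 1000 cells per well; test concentration not given here.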 The note with it: S. cerevisiae YJM789 growth, higher = more signal, called active from +8 up or from −8 down.
The nature of experiment [13]: fission yeast growth modulation, primary screen, strain 972, OD600, 24 h, no modulator (AID 1090).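 Note: basal condition with compound alone and no growth modifier present; test concentration not given here.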 As to conditions: S. pombe 972 growth, higher = more signal, called active from +8 up or from −8 down.
A short description of experiment [14]: S. cerevisiae growth modulation with rapamycin, primary screen, strain BY4716, OD600, 96 h (AID 1091). Note: test concentration not given here. The note with it: higher = more signal, called active from +8 up or from −8 down.
Experiment [15] concerns the target Torsin-1A-interacting protein 2 (Homo sapiens) (UniProt Q8NFQ8). Kind of experiment: LULL1 binders on small-molecule microarray, primary screen, cell lysate, human LULL1 lysate, 635/667 nm fluorescence (AID 1092).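 Note: probe is lysate of COS7 cells overexpressing human LULL1; score merges per-feature 667 nm fluorescence with signal-to-noise.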 The note with it: hLULL1 lysate binding, 635 nm fluorescence, higher = more signal.
Experiment [16] is described as follows: E. coli growth modulation, two-sided OD650, primary screen, E. coli filamentation project, strain DRC41, 24 h (AID 1093).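 Note: MC1000 strain lacking acrAB efflux and sulA so SOS filamentation is blocked; test concentration not given here.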 The note with it: OD650, 24 h, higher = more signal, called active from +8 up or from −8 down.
Experiment [17] in a line: small-molecule microarray binders of probe aLefty2, primary screen, biochemical, biotinylated probe, 635/667 nm fluorescence (AID 1094).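 Note: score merges spot fluorescence near 667 nm with spot signal-to-noise ratio.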 The note with it: higher = more signal.
Experiment [18] has as its system Noggin (protein binding on small-molecule microarray). In words: Noggin binders on small-molecule microarray, primary screen, biochemical, 635/667 nm fluorescence (AID 1095).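 Note: score merges 667 nm feature fluorescence with signal to noise over triplicate slides.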 As to conditions: 635 nm fluorescence, higher = more signal.
The target of experiment [19] is Neurogenic locus notch homolog protein 3 (Homo sapiens) (UniProt Q9UM47). Kind of experiment: NOTCH3 binders on small-molecule microarray, primary screen, biochemical, 635/667 nm fluorescence (AID 1096). As to conditions: NOTCH3 binding, 635 nm fluorescence, higher = more signal.
The nature of experiment [20]: small-molecule microarray binders of probe aEGFR, primary screen, biochemical, biotinylated probe, 635/667 nm fluorescence (AID 1097).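 Note: probe is a biotinylated anti-EGFR antibody binding compounds printed on slides; score combines fluorescence near 667 nm and signal to noise of each spot.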 As to conditions: higher = more signal.

Molecules are shown by their SMILES. Activity calls are given as the source filed them.

Pro-neuregulin-1, membrane-bound isoform (Homo sapiens), sequence (Q02297 whole entry, looked up, the tested form may be a part, canonical isoform): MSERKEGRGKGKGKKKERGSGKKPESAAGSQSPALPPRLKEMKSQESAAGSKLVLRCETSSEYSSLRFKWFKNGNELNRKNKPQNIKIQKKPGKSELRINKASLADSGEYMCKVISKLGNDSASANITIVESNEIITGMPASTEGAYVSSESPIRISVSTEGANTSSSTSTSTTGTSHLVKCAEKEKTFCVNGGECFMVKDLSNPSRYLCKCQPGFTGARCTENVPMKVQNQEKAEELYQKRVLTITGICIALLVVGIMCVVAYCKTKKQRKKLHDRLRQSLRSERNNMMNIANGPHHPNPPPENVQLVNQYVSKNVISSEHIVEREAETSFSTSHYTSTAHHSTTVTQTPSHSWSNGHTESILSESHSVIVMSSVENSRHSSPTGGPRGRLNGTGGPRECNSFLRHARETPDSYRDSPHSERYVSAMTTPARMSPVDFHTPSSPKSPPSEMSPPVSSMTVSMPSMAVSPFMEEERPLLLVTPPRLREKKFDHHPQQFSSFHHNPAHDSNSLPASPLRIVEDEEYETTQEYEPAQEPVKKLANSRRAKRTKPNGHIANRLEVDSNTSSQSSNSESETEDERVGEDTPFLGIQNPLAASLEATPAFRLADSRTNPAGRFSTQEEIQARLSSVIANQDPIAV
Neurogenic locus notch homolog protein 3 (Homo sapiens), sequence (Q9UM47 whole entry, looked up): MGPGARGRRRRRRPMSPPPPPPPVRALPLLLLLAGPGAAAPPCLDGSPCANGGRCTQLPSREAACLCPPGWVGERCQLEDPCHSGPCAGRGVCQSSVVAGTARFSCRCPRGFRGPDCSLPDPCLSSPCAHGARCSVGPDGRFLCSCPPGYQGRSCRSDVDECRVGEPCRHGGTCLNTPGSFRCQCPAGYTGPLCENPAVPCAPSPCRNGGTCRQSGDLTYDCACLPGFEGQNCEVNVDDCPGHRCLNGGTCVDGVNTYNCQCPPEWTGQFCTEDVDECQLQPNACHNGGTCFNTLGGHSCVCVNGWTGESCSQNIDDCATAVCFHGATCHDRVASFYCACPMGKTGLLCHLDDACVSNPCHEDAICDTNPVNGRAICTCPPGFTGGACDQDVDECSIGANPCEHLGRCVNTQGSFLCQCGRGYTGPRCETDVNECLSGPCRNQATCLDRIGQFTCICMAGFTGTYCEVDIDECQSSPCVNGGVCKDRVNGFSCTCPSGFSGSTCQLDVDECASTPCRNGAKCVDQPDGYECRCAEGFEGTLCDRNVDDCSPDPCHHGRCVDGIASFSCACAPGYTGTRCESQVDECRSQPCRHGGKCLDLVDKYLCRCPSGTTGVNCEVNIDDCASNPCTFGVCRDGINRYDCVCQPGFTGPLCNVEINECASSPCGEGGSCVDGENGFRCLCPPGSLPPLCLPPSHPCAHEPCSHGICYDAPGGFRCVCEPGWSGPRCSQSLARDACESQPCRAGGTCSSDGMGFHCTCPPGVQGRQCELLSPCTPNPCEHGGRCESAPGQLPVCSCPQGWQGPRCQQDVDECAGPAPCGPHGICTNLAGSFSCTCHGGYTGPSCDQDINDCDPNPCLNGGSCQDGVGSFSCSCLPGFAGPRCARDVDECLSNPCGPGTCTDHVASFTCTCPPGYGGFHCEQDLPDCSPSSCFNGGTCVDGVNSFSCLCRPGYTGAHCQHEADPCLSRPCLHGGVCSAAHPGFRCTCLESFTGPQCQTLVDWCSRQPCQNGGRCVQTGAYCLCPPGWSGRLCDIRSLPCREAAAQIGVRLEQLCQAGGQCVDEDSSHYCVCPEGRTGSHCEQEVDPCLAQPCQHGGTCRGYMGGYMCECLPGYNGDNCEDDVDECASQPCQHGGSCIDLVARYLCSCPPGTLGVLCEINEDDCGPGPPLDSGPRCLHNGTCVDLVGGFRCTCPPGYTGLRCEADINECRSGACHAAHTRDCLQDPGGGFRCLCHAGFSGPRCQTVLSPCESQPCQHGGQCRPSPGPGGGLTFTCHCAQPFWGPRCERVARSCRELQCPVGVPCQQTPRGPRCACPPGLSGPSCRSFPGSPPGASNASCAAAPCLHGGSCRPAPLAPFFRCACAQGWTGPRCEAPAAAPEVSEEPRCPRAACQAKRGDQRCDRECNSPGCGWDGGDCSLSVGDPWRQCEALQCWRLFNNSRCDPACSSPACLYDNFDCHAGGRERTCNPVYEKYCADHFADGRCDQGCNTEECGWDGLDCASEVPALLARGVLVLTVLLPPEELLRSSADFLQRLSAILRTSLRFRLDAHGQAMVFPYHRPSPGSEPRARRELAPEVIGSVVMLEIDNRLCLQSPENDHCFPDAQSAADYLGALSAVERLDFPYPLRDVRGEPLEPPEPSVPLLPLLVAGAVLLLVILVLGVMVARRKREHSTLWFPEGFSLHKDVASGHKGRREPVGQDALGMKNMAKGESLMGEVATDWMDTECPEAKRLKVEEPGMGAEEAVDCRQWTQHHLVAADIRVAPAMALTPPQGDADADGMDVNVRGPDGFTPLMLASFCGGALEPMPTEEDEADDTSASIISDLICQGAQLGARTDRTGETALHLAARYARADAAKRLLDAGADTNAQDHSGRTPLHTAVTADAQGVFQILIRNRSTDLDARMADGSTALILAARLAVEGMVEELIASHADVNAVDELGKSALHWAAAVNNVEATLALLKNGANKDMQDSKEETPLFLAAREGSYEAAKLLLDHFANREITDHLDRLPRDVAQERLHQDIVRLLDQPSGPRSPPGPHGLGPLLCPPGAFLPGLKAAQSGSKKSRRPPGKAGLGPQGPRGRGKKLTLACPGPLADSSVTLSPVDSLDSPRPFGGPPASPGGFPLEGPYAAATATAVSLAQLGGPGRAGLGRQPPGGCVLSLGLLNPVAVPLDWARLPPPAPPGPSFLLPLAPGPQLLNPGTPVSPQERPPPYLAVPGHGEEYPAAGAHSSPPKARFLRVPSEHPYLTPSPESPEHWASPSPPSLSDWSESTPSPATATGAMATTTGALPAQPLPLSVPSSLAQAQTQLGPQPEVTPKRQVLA
Torsin-1A-interacting protein 2 (Homo sapiens), sequence (Q8NFQ8 whole entry, looked up): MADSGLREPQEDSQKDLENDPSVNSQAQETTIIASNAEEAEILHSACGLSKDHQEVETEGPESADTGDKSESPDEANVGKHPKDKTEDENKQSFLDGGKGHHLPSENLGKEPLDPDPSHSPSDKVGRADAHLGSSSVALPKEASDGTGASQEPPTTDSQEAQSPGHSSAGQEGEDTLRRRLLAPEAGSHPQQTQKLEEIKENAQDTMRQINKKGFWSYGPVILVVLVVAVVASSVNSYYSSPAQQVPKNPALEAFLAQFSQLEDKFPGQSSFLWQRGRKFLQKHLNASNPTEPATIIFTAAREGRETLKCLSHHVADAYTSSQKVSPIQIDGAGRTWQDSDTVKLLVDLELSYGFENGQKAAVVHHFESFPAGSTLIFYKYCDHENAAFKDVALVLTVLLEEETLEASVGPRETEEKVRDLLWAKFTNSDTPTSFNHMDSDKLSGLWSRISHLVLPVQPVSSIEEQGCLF

As for `COc1ccc(CCNC(=O)[C@@H]2c3ccccc3C(=O)N(Cc3ccccc3)[C@H]2c2ccc(CO)cc2)cc1`, the composite z-score in [1] was 0.262; in experiment [2] it was 1.24; in [3] it was -0.0866; in experiment [4], -0.101; in [5], -0.117; in experiment [6], -0.0744. The composite z-score in experiment [7] was 1.2; in [9] it was 0.0887; in experiment [10], 3.74; in experiment [11], 1.55; in experiment [15], 3.23; in experiment [17], 0.06. For the same molecule, the composite z-score in [18] is 0.107; in experiment [19], 0.233; in experiment [20], -0.0978. The z-score in experiment [8] is -2.26 (inactive); in experiment [12], -1.34 (inactive); in [13] it was -0.586 (inactive); in [14] it was -0.332 (inactive); in experiment [16], 1.95 (inactive).
Consider `CCOC(=O)C[C@H]1[C@H](OC(=O)Cc2ccc3c(c2)OCO3)[C@@H](NC(=O)c2ccccc2)c2cc(OCCCO)ccc2N1C(=O)c1ccc2ccccc2n1`, for which the composite z-score was -0.146 in experiment [1]; -0.183 in [2]; -0.147 in experiment [3]; 0.352 in [4]; 0.671 in experiment [5]; 0.485 in experiment [6]. For the same molecule, the composite z-score in [7] is 0.55; in experiment [9], 0.0323; in [10] it was -0.175; in experiment [11], 0.4; in experiment [15], 1.13; in [17], -0.0179. Moreover, the composite z-score is 0.196 in experiment [18], 0.0199 in [19] and -0.147 in experiment [20]. Also, the z-score in experiment [8] was -4.6 (inactive); in experiment [12] it was -2.25 (inactive); in experiment [13], -1.2 (inactive); in [14], -0.433 (inactive); in experiment [16], 1.45 (inactive).
As for `O=C1N(CCS(=O)(=O)c2ccccc2)c2ccccc2[C@H]2OC(c3ccc(OCCCO)cc3)=N[C@@]12CCS(=O)(=O)c1ccccc1`, the composite z-score in experiment [1] stood at 2.15; in experiment [2] it was 0.625; in [3], 0.415; in experiment [4], 0.202; in experiment [5] it was 1.5; in experiment [6], 1.38. For the same molecule, the composite z-score in [7] is 1.36; in [9], 1.43; in experiment [10], 0.772; in experiment [11] it was 1.55; in experiment [15], 3.1; in [17], 0.856. Also, the composite z-score was determined as 1.08 in experiment [18], 1.07 in [19] and 0.723 in [20]. Also, the z-score is -0.938 (inactive) in [8]; 2.95 (inactive) in experiment [12]; 2.54 (inactive) in [13]; 7.94 (inactive) in [14]; 0.8 (inactive) in experiment [16].
For the molecule `CCCC=C(CCC)[C@@H](NS(=O)(=O)c1cccc2cccnc12)c1ccc(C(=O)OC)cc1`, the composite z-score was 3.16 in experiment [1]; 1.19 in experiment [2]; 0.84 in experiment [3]; 1.65 in [4]; 1.59 in [5]; 0.136 in experiment [6]. The composite z-score was determined as 0.83 in experiment [7]; 3.43 in experiment [9]; 0.754 in experiment [10]; 0.763 in experiment [11]; 0.472 in experiment [15]; 0.679 in experiment [17]. Moreover, the composite z-score in experiment [18] came out at 2.03; in [19] it was 0.542; in [20], 1.35. Moreover, the z-score in [8] is 1.76 (inactive); in experiment [12], 0.797 (inactive); in experiment [13], -0.271 (inactive); in [14], 0.823 (inactive); in experiment [16], -0.376 (inactive).
As for `CC1C=C(CCCO)C=C(C(=O)OCCS(C)(=O)=O)C(C(=O)OCCS(C)(=O)=O)=CN1Cc1cccc(OC(F)(F)F)c1` (stereo not given), the composite z-score in [1] is -0.228; in [2], 0.21; in experiment [3] it was -0.0379; in experiment [4], 0.203; in [5], 0.707; in experiment [6], 2.08. For the same molecule, the composite z-score in [7] was 1.14; in [9] it was 0.106; in [10], -0.0645; in experiment [11], 0.482; in experiment [15], 3.11; in [17], 0.0057. Also, the results for the composite z-score in experiment [18], in [19] and in experiment [20] were 0.0266, 0.379 and -0.0418, respectively. Further, the z-score in experiment [8] is 0.416 (inactive); in experiment [12] it was -1.27 (inactive); in experiment [13], -2.49 (inactive); in [14], -0.0014 (inactive); in [16], -0.436 (inactive).

These data come from PubChem BioAssay.
